# Source: PubChem BioAssay (NCATS)
# Results filed as inconclusive are left out. Unmarked numbers belong to inactive results. Calls follow the shape of the dose curve; as a rule, active = well fitted inhibition curve with a large enough effect; inconclusive = small, poorly fitted or top-dose-only effect; inactive = no such curve, though single readings can be large or run the other way.
# Target: Retinaldehyde dehydrogenase 3 (Homo sapiens) (UniProt P47895)
# Experiment: qHTS for Inhibitors of the Aldehyde Dehydrogenase Family (ALDH1A3) Primary screen (AID 2061315);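 also: plate controls were DMSO vehicle for no effect and reference inhibitor for full effect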
# Conditions: ALDH inhibition qHTS; series mostly up to 56 µM; activity change, negative = inhibition: at the top concentration
row,Structure (SMILES),"activity change, negative = inhibition"
1,Cc1cc(NS(=O)(=O)c2ccc(NC(=O)Cc3ccc(Cl)cc3Cl)cc2)no1,13.4%
2,O=C(Nc1nc(-c2ccccc2)cs1)c1ccncc1NS(=O)(=O)c1cccnc1,3.78%
3,O=S(=O)(NC1CCN(S(=O)(=O)c2ccc3c(c2)OCCO3)C1)c1c(F)cccc1F (stereo not given),21.5%
4,COc1cccc(-c2ccc3ncnc(NCc4cc(C)cs4)c3c2)c1,-2.45%
5,CCCCNc1nc(C)nc2c1nc(-c1ccccc1)n2CCN(C)C,6.95%
6,O=C(N1CCc2cc([S+](=O)([O-])N3CCN([S+](=O)([O-])c4c(F)cccc4F)CC3)ccc2C1)C(F)(F)F,-12.8%
7,Nc1ccc(-c2cccc3c(=O)cc(N4CCOCC4)oc23)cc1,-3.48%
8,COc1ccc(OC)c(Nc2nn3c(=O)c4ccccc4nc3s2)c1,-29.4%
9,COc1ccc(O)c(CNc2ccc(S(=O)(=O)Nc3nccs3)cc2)c1,8.82%
10,C=CCNc1oc(-c2cccc(Cl)c2)nc1C#N,6.54%
11,CC(=O)c1ccc(NC(=O)Nc2nnc(-c3ccncc3)s2)cc1,3.26%
12,Cc1ccc(NS(=O)(=O)c2cc3c(cc2N(C)C)NC(=O)CC3)cc1C,-8.09%
13,CC(=O)c1cc2c(s1)c1cnn(Cc3ccccc3F)c(=O)c1n2C,-5.25%
14,O=C(CNC(=O)c1ccc(Cl)cc1Cl)OC(C(=O)Nc1cc(C(F)(F)F)ccc1Cl)c1ccccc1 (stereo not given),-5.12%
15,CCSC1=NS(=O)(=O)c2ccccc21,-11.1%
16,COc1ccc2nc(-c3ccc(N(C)C)cc3)sc2c1,-12.4%
17,Cc1ccc(NS(=O)(=O)c2cc3c(cc2Br)NC(=O)CO3)cc1C,-11.1%
18,CC1=CC2/C=C(\C)CCC(O)C(=O)C(O)CC(=O)C23C(=O)NC(CC(C)C)C3C1C (stereo not given),0.187% [at 28 µM]
19,COCCN(CCOC)c1nc(C)nc2c1nc(-c1ccccc1)n2CCN1CCCC1,2.32%
20,Cc1ccc(-c2nnc(N3CCC(C(N)=O)CC3)s2)cc1,10.6%

row,Structure (SMILES),"activity change, negative = inhibition"
1,CCCn1c(C)nc2c(N3CCN(C)CC3)nc(C)nc21,2.42%
2,Cc1ccc(NS(=O)(=O)c2cc3c(cc2N2CCCCC2)NC(=O)CC3)cc1C,-13.6%
3,O=S1(=O)N=C(Sc2cc(C(F)(F)F)cc(C(F)(F)F)c2)c2ccccc21,-16.6%
4,Brc1cnc2nc(SCc3ccncc3)[nH]c2c1,5.29%
5,Cn1c2cc(B(O)O)sc2c2cnn(Cc3ccccc3F)c(=O)c21,-15.7%
6,CC(=O)Nc1ccccc1OC1=N[S+](=O)([O-])c2ccccc21,-25.4%
7,Cc1ccc(CNc2ncnc3ccc(-c4ccc5c(c4)OCO5)cc23)o1,22.1%
8,Cc1cnc(-c2ccccc2C2CC2)nc1NCc1ccc(-c2cccnc2)cc1,-12.7%
9,S=C(NCCCNc1ccc(Br)cn1)NCCCc1cnc[nH]1,0.333%
10,Cc1nc(-c2ccc(S(=O)(=O)Nc3ccc(C)c(C)c3)s2)cs1,8.46%
11,O=C1CCc2cc(S(=O)(=O)Nc3ccc(Cl)cc3)ccc2N1,2.89%
12,Fc1cccc(CSc2nc3ncc(Br)cc3[nH]2)c1,5.97%
13,Cc1ccc(NS(=O)(=O)c2cc3c(cc2/C=C/c2ccccc2)NC(=O)CO3)cc1C,-2.69%
14,CCOC(=O)c1ccoc1-c1ccc2ncnc(N(C)Cc3sccc3C)c2c1,30.5%
15,Cc1ccc(OCCn2c(CCNC(=O)/C=C/c3ccccc3Cl)nc3ccccc32)cc1,-1.91%
16,C[N+]1(CC2COC(c3ccccc3)(c3ccccc3)O2)CCCCC1 (stereo not given),-15.1% [at 28 µM]
17,C/C=C\C1=CCCC1Nc1ncnc2ccc(-c3c(C)noc3C)cc12 (stereo not given),3.94%
18,c1csc(CNc2ncnc3ccc(-c4ccc5c(c4)OCCO5)cc23)c1,-8.66%
19,CCCn1c(-c2ccc(F)cc2)nc2c(NCCN3CCCC3)nc(C)nc21,13.4%
20,COC1CC(O[C@H]2CC[C@]3(C)C4CC[C@]5(C)C(C6=CC(=O)OC6)=CCC56OC46CC[C@@H]3C2)OC(C)C1O[C@@H]1O[C@H](CO[C@@H]2O[C@H](CO)[C@@H](O)[C@H](O)[C@H]2O)[C@@H](O)[C@H](O)[C@H]1O (stereo not given in full),-5.72% [at 16.9 µM]
